TDP1 cell CPT: qHTS for Inhibitors of human tyrosyl-DNA phosphodiesterase 1 (TDP1): qHTS in cells in presence of CPT | chicken DT40 Tdp1-/-;hTDP1 cells + 20 nM CPT, ATP luminescence, 48 h | Potency, µM (titrated, usually from 46.2 µM), without a hit: top-dose activity change, negative = growth inhibition, most hits filed as inhibitors | actives 12% (n = 420,000) | AID 686979, 2013; note: potency is the fitted concentration of half-maximal effect; % is set by controls: 0 for no effect and ±100 for the full control effect; nearly all actives have a fitted effect of over 55% in size
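Chicken DT40 Tdp1-/- cells stably complemented with human TDP1 were seeded at 400 cells/well in medium containing 20 nM camptothecin, exposed to pin-transferred compounds, and grown at 37 °C for at least 48 hr. Viability was read as ATP luminescence.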
Chronic BCR inh: qHTS Assay to Find Inhibitors of Chronic Active B-Cell Receptor Signaling; ABC-DLBCL IkBa-CBG/CBR reporter, luminescence ratio, 4 h; Potency, µM (series often up to 46.1 µM), for the others: at the top dose activity change, negative = inhibition, most hits filed as inhibitors; actives 0.05% (n = 340,000); active = well fitted inhibition curve with a large enough effect in the signal ratio, with a control signal flat, not every such curve was filed as active; inconclusive = small, poorly fitted or top-dose-only effect, or effect the other way, or a change in a side signal; the % refers to the signal ratio;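 note: potency is the fitted concentration of half-maximal effect; plate controls were basal doxycycline-induced cells for no effect and cells given 10 µM MG132 for full effect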
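Compounds up to 46 uM were incubated four hours with TMD8 cells whose green CBG68 luciferase is fused to IkappaBalpha; red CBR luminescence normalised the signal, and concentration-effect curves were fitted to fusion, red and ratio data.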
SW480 rerep: A quantitative high throughput screen for small molecules that induce DNA re-replication in SW480 colon adenocarcinoma cells | SW480 DNA re-replication, Hoechst DNA content imaging, 48 h | Potency, µM (series often up to 46.1 µM), for inactives: at the highest dose re-replication activation, most hits filed as activators | actives 1.8% (n = 340,000) | AID 624297, 2012; note: potency is the fitted concentration of half-maximal effect; % of control where 0% means no effect; nearly all actives have a fitted effect of over 55% in size
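Compounds, transferred as 23 nL by pin tool, were incubated with cells for 48 hr; DNA content per nucleus was then quantified by Hoechst staining and fluorescence plate imaging.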
IL-1B inflam inh: qHTS for Inhibitors of Inflammasome Signaling: IL-1-beta AlphaLISA Primary Screen | THP-1 LPS/ATP IL-1B secretion, AlphaLISA, 16 h; stronger effect = lower value | activity change, % at 57.5 µM | actives 4.7% (n = 360,000) | AID 743279, 2014; in the data active = activity change below about -50%; inconclusive = mostly about -30% to -49%; note: % is set by controls: 0 for no effect and ±100 for the full control effect
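Secreted IL-1B measured by AlphaLISA bead assay after 16 h compound exposure of THP-1 cells; compounds (final up to 57.5 uM) added 1 h before LPS (250 ng/mL) and ATP (1.25 mM) stimulation; lower signal means less secretion.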
TDP1 cell noCPT: qHTS for Inhibitors of human tyrosyl-DNA phosphodiesterase 1 (TDP1): qHTS in cells in absence of CPT; DT40 Tdp1-/- hTDP1 cells, no CPT, ATP luminescence, 48 h; Potency, µM (series often up to 46.2 µM), for the others: at the highest dose activity change, negative = growth inhibition, hits mostly inhibitors; actives 15% (n = 420,000); note: potency is the fitted concentration of half-maximal effect; % is set by controls: 0 for no effect and ±100 for the full control effect; nearly all actives have a fitted effect of over 55% in size
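Camptothecin absent (DMSO only). Human TDP1-complemented DT40 knockout cells, 400 cells/well, 37 °C for minimum 48 hr; ATP measured via CellTiter-Glo, 30 min dark incubation, luminescence.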
MCF10A rereplic: A quantitative high throughput screen for small molecules that induce DNA re-replication in MCF 10a normal breast cells. MCF 10A DNA re-replication, Hoechst nuclear intensity, 48 h. Potency, µM (top dose mostly 46.1 µM), for inactives: at the highest dose activity, positive = re-replication, actives largely listed as activators. actives 2.9% (n = 350,000). AID 624296, 2012; note: potency is the fitted concentration of half-maximal effect; % of control where 0% means no effect; nearly all actives have a fitted effect of over 50% in size
* marks the source's active call; other numbers are inactive results; ? = inconclusive; / = not tested or not shown. An excerpt weighted towards active compounds, which were near 19% of everything screened. Unless noted, calls come from the whole dose curve; as a rule, active = well fitted curve in the direction sought with a large enough effect; inconclusive = small, poorly fitted or top-dose-only effect, or another doubt; inactive = no such curve, though single readings can be large; an effect the other way counts as inactive or inconclusive.

SMILES	TDP1 cell CPT	Chronic BCR inh	SW480 rerep	IL-1B inflam inh	TDP1 cell noCPT	MCF10A rereplic
CC(C)(CO)NCc1cccc(OCc2ccc(Cl)cc2)c1	?	-4%	1%	?	?	10%
Cc1c(Cl)cccc1NC(=O)CN1C(=O)COc2ccc(S(=O)(=O)N3CCCCCC3)cc21	16µM*	/	/	/	?	/
O=C(O)c1ccc2nc(-c3cc4cc(Cl)ccc4oc3=O)[nH]c2c1	?	?	/	/	0%	/
O=S(=O)(NCc1ccccc1)NCc1ccc(Cl)cc1Cl	?	7%	0%	-21	5%	?
Cc1ccc(/C=C/C(=O)Nc2ccc(S(=O)(=O)Nc3onc(C)c3C)cc2)cc1	-4%	?	4%	52	0%	-10%
O=C(O)CSc1cc(C(=O)c2cc(F)ccc2O)cn2c(=O)c3c(-c4ccccc4)csc3nc12	?	?	-20%	11	?	13µM*
COc1cccc(C(NC(C)=O)c2nc(-c3ccc(OC)nc3)cs2)c1 (centres undefined)	?	/	/	-74*	?	/
O=[N+]([O-])c1ccc(NN=Cc2ccccc2O)nc1	5.8µM*	/	2.6µM*	59	5.8µM*	?
COc1ccccc1/C=C/C=N/N1CCN(Cc2ccc(Cl)cc2)CC1	?	?	2%	?	?	?
Cc1cc(C)c2c(N)c(C(=O)Nc3ccc([N+](=O)[O-])cc3)sc2n1	0%	?	-9%	-11	18%	-7%
CCC(C)N=C1Sc2nc3ccc(C)cc3cc2CN1CCOC (centres undefined)	?	2%	23%	-83*	?	?
O=C(Nc1ccccc1C(=O)N1CCCC1)c1ccc(Cl)c([N+](=O)[O-])c1	-22%	?	0%	?	?	5%
Cc1[nH]n(-c2ccccc2)c(=O)c1C=Nc1ccc(S(=O)(=O)Nc2nccs2)cc1	?	?	-2%	1	-9%	0%
Cc1cc(C)n(CCC(=O)N=Nc2c(O)[nH]c3ccc(Br)cc23)n1	?	?	-2%	32	?	-2%
CC(C)(C)OC(=O)N1CCCC(C(=O)Nc2cccc(C(=O)NCCCc3ccccc3)c2)C1 (centres undefined)	?	/	1%	-2	?	-5%
ClC1(CNc2ccccc2)CCN(Cc2ccccc2)CC1	-8%	/	2%	?	-27%	19%
CN(Cc1ccccc1)c1nc(-c2cccc([N+](=O)[O-])c2)nc2ccccc12	18µM*	-11%	-7%	-16	18µM*	2%
COc1ccc(C=CC(=O)c2ccc([N+](=O)[O-])cc2)cc1	-7%	/	-3%	0	-27%	-8%
CCC(=O)N1CCC1(C)C(=O)Nc1nccs1 (centres undefined)	-6%	/	/	43	?	/
CC(=O)C(=Cc1ccc(-c2ccccc2)cc1)C(=O)c1ccccc1	18µM*	/	/	-112*	?	/
COc1cc(NC(=S)NCCc2c[nH]c3ccccc23)c(OC)cc1Cl	?	?	21%	-66*	?	11%
CCCOc1ccc(CN(CCC#N)C(=S)NC(=O)c2ccccc2)cc1	7.3µM*	?	?	6	5.2µM*	?
COc1ccc(NS(=O)(=O)c2cc(NC(=O)/C=C/c3ccccc3OC)ccc2N2CCCCC2)cc1	8%	-9%	-4%	-1	9%	14%
OCCN1CCN(c2nc(-c3ccccc3O)nc3ccccc23)CC1	-8%	?	?	-82*	16µM*	19%
O=C(NCCCN1CCCC1=O)c1cccc(S(=O)(=O)Nc2ccc(Br)cc2)c1	-10%	3%	0%	-2	-20%	2%
SMILES	TDP1 cell CPT	Chronic BCR inh	SW480 rerep	IL-1B inflam inh	TDP1 cell noCPT	MCF10A rereplic
COc1ccc(N2CCN(C(=O)C3CCN(C(=O)c4cccc(Cl)c4)CC3)CC2)cc1	?	3%	-5%	10	?	?
O=C(Cc1ccsc1)NNC(=O)c1ccccc1O	?	?	21%	45	?	-13%
CCC(Oc1ccc(F)cc1)C(=O)N1CCCCCCC1 (centres undefined)	4%	3%	-9%	12	-15%	0%
Cc1cc(Nc2ccc(Cl)cc2C)nc(-n2nc(C)cc2C)n1	5.2µM*	/	/	/	1.6µM*	/
CN(Cc1ccccc1)c1ccc(/C=C/c2sc3ccccc3[n+]2C)cc1	0.089µM*	/	/	/	0.11µM*	/
Cc1ccc(S(=O)(=O)NN=Cc2ccccc2Cl)cc1	23µM*	/	/	7	?	/
CC(=O)Nc1ccc(S(=O)(=O)NCCC(=O)Nc2ccc(C)c(Cl)c2)cc1	-21%	?	-74%	7	-29%	2%
Cc1nn(-c2ccccc2)c(Cl)c1C(=O)NC1CCCCC1	9%	?	1%	-17	-2%	27%
Cc1c(C(=O)N(C)Cc2ccc(F)cc2)sc(=O)n1Cc1ccc(Cl)c(Cl)c1	?	/	/	0	23µM*	/
Cc1cc2ccccc2n2c(SCC(=O)Nc3ccc(S(=O)(=O)N4CCC(C)CC4)cc3)nnc12	29µM*	-2%	?	-9	23µM*	-1%
CCCCN(CCCC)CC(O)COc1ccccc1Br (centres undefined)	?	0%	22%	?	16µM*	22%
COc1nccnc1NS(=O)(=O)c1ccc(N=Cc2c(C)[nH]n(-c3ccccc3)c2=O)cc1	-29%	3%	2%	9	?	12%
Fc1cccc(Cl)c1/C=N/n1c(-c2cccnc2)n[nH]c1=S	?	-5%	1%	27	-18%	-1%
